# Results filed as inconclusive are left out. A call without a number means that no potency is given here. Calls of active or inactive are those of the source. Unless noted, the call rests on the fitted dose curve; in most records, active means well fitted curve in the direction sought with a large enough effect in the repeat runs; inconclusive means weak or mixed curves; inactive means no such curve, though single readings can be large; an effect the other way counts as inactive or inconclusive.
# Legend:
# [1] = qHTS assay to identify small molecule agonists of the RXR signaling pathway - cell viability counter screen (AID 1159529); further: nearly all actives have a fitted effect of over 50% in size; further: potency means the concentration at half of the fitted maximal effect
# Outline: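 CellTiter-Glo luminescence gave viability in the wells also read for beta-lactamase. Cells (RXR-alpha-UAS-bla HEK 293T, 2% charcoal-stripped FBS medium) had 5 hr plating, then 16 hr compound exposure at 37 C; tetraoctyl ammonium bromide served as positive control.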
# [2] = qHTS assay to identify small molecule antagonists of the retinoid acid receptor (RAR) signaling pathway - cell viability counter screen (AID 1159551); further: nearly all actives have a fitted effect of over 35% in size
# Outline: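 Following overnight attachment, C3RL4 reporter cells received DMSO-dissolved compounds and then retinol (1 uM final). Six hours later at 37 C, ATP content was measured by CellTiter-Glo luminescence.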
# [3] = target: Luciferin 4-monooxygenase (Photinus pyralis) (UniProt P08659); experiment: qHTS assay to identify small molecule inhibitors of firefly luciferase (AID 1224835); further: nearly all actives have a fitted effect of over 25% in size; further: potency means the concentration at half of the fitted maximal effect
# Chain of Luciferin 4-monooxygenase (Photinus pyralis) (P08659 whole entry, looked up): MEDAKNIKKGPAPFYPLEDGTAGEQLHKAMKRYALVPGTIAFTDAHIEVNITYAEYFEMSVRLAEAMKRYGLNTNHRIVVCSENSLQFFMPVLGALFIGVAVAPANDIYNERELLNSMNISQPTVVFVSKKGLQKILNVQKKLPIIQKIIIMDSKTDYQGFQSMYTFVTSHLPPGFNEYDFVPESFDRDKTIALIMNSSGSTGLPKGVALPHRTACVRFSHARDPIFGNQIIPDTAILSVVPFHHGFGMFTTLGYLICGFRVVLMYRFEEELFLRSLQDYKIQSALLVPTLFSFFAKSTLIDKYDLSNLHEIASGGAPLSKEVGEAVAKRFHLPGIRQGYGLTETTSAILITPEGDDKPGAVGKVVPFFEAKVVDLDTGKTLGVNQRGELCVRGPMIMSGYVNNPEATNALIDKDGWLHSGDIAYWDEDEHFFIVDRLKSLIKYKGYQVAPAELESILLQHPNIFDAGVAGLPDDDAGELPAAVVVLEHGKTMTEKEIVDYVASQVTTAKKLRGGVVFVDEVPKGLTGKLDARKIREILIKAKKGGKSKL
# Outline: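 Quantitative HTS format; KM concentrations of both substrates. Purified P. pyralis FLuc activity quantified from luminescence images.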
# [4] = qHTS assay to identify small molecule agonists of the constitutive androstane receptor (CAR) signaling pathway - cell viability counter screen (AID 1224836); further: series mostly up to about 92 µM; nearly all actives have a fitted effect of over 45% in size
# Outline: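 Cell viability multiplexed with the CAR agonist screen: CellTiter-Fluor fluorescence after 23 hr at 37 C. HepG2-CYP2B6-hCAR cells got compounds at 15 concentrations with PK11195 at 0.75 uM final.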
# [5] = qHTS assay to identify small molecule antagonists of the constitutive androstane receptor (CAR) signaling pathway - cell viability counter screen (AID 1224837); further: series mostly up to about 92 µM; nearly all actives have a fitted effect of over 45% in size
# Outline: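 Fluorescence from CellTiter-Fluor served as the viability signal. Human hepatoma HepG2 cells stably bearing hCAR and CYP2B6-2.2kb received compound plus CITCO (50 nM final) for 23 hr.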
# [6] = qHTS assay to identify small molecule antagonists of the estrogen related receptor signaling pathway with the pleiotropic PPARgamma coactivator (PGC) from Tox21 10K library - cell viability counter screen (AID 1224840; active means well fitted cell-killing curve with a large enough effect in the repeat runs, not every such curve was filed as active; further: nearly all actives have a fitted effect of over 40% in size; further: potency means the concentration at half of the fitted maximal effect)
# Outline: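 Compounds in DMSO, alongside positive and negative controls, were pinned onto PGC/ERR cells (2,000 per well). Exposure lasted 17.5 hours at 37 C, followed by a 30-minute CellTiter-Fluor incubation and fluorescence reading.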
# [7] = qHTS assay to identify small molecule agonists of the estrogen related receptor signaling pathway with the pleiotropic PPARgamma coactivator (PGC) from Tox21 10K library (AID 1224842); further: nearly all actives have a fitted effect of over 15% in size
# Outline: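 PGC/ERR reporter cells (NTP line) were seeded 2,000 per well, rested 6 h at 37 C/5% CO2, then pin-dosed with compounds in DMSO for 18 h at 37 C; luciferase read by One-Glo luminescence after 30 min at room temperature.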
# [8] = qHTS assay to identify small molecule antagonists of the retinoic acid receptor (RAR) signaling pathway (AID 1159552; further: nearly all actives have a fitted effect of over 50% in size; further: potency means the concentration at half of the fitted maximal effect)
# Outline: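 Luminescent RARE reporter read-out in C3RL4 cells: 6 hr co-treatment at 37 C of test compounds with retinol at 1 uM final. Cells plated overnight beforehand; luciferase reagent incubated 30 min at room temperature before reading.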
# [9] = qHTS assay to identify small molecule agonists of the retinoic acid receptor (RAR) signaling pathway (AID 1159553); further: potency means the concentration at half of the fitted maximal effect
# Outline: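 Cell line C3RL4, RARE luciferase reporter. Treatment: compounds in DMSO, 6 hr, 37 C, 5% CO2, after overnight plating. Detection: luminescence, 30 min RT after reagent.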
# [10] = target: Nuclear receptor subfamily 1 group I member 3 (Homo sapiens) (UniProt Q14994); experiment: qHTS assay to identify small molecule antagonists of the constitutive androstane receptor (CAR) signaling pathway (AID 1224838);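 further: HepG2 cells stably expressing hCAR with CYP2B6 luciferase reporter stimulated by CITCO; nearly all actives have a fitted effect of over 40% in size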
# Chain of Nuclear receptor subfamily 1 group I member 3 (Homo sapiens) (Q14994 whole entry, looked up): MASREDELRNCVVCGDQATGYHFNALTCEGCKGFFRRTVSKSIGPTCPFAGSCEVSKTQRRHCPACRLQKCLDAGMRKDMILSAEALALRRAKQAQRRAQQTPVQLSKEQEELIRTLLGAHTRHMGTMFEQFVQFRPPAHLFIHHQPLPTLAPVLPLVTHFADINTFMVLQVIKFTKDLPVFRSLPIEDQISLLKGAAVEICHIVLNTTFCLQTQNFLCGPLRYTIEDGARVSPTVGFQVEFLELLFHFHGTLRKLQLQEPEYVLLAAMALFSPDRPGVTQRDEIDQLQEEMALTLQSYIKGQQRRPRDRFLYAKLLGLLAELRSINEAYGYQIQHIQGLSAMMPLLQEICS
# Outline: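 Quantitative HTS in double-stable HepG2-CYP2B6-hCAR cells. After 4 h plating, cells get compound (15 concentrations) and CITCO at 50 nM final, incubate 24 h at 37 C, then ONE-Glo luminescence is read.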
# [11] = target: Nuclear receptor subfamily 1 group I member 3 (Homo sapiens) (UniProt Q14994); experiment: qHTS assay to identify small molecule agonists of the constitutive androstane receptor (CAR) signaling pathway (AID 1224839); further: nearly all actives have a fitted effect of over 15% in size; further: potency means the concentration at half of the fitted maximal effect
# Outline: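 Luminescent ONE-Glo read-out after 24 hr, 37 C exposure of double-stable HepG2-CYP2B6-hCAR reporter cells to a 15-point compound series, in the presence of 0.75 uM PK11195 (final).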
# [12] = qHTS assay to identify small molecule antagonists of the estrogen related receptor (ERR) signaling pathway from Tox21 library - cell viability counter screen (AID 1224834); further: nearly all actives have a fitted effect of over 30% in size; further: potency means the concentration at half of the fitted maximal effect
# Outline: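 Viability readout (CellTiter-Fluor fluorescence, 30 min at 37 C) multiplexed with the ERR assay; cells treated 17.5 h at 37 C with compounds delivered in DMSO.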
# [13] = qHTS assay to identify small molecule antagonists of the estrogen related receptor signaling pathway with the pleiotropic PPARgamma coactivator (PGC) from Tox21 10K library (AID 1224841; call rule not given here; further: actives are mostly falling curves and most rising ones were filed inactive; nearly all actives have a fitted effect of over 50% in size; further: potency means the concentration at half of the fitted maximal effect)
# Outline: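 Compound exposure ran 18 hours at 37 C in PGC/ERR cells (2,000/well) that had first rested 6 hours in a 37 C/5% CO2 incubator. Luciferase activity was then detected with One-Glo after a 30-minute room-temperature step.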
# [14] = qHTS assay to identify small molecule antagonists of the estrogen related receptor (ERR) signaling pathway - cell viability counter screen (AID 1224818);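 further: series mostly up to about 46 µM; viability measured after 17.5 h of compound exposure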
# Outline: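 Here, ERR cells are plated at 2,000 cells per well, allowed 6 h to attach, and treated with compounds in DMSO for 17.5 h at 37 C. CellTiter-Fluor is then added and fluorescence read after 30 min.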
# [15] = qHTS assay to identify small molecule agonists of the estrogen related receptor (ERR) signaling pathway (AID 1224820)
# Outline: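 ERR reporter cell line (from NTP), 2,000 cells/well, incubated 6 h before compound addition, then 18 h at 37 C. Luminescence measured 30 min after One-Glo reagent at room temperature.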
# [16] = qHTS assay to identify small molecule antagonists of the estrogen related receptor signaling pathway with the pleiotropic PPARgamma coactivator (PGC) cell viability counter screen (AID 1224822;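 further: series mostly up to about 46 µM; viability read after 17.5 h compound exposure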)
# Outline: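 qHTS format, DMSO compound stocks pin-transferred onto PGC/ERR cells 6 h after plating; 17.5 h exposure at 37 C, then CellTiter-Fluor fluorescence.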
# [17] = qHTS assay to identify small molecule agonists of the estrogen related receptor signaling pathway with the pleiotropic PPARgamma coactivator (PGC) (AID 1224823)
# Outline: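 PGC/ERR reporter cells seeded 6 h, then exposed to compounds (23 nL in DMSO) for 18 h at 37 C. One-Glo luciferase luminescence read after 30 min at room temperature.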
smiles,measurement,setting,value
CCCN(CCC)c1c([N+](=O)[O-])cc(S(C)(=O)=O)cc1[N+](=O)[O-],Potency,[1],inactive
same,Potency,[2],inactive
same,Potency,[3],inactive
same,Potency,[4],inactive
same,Potency,[5],inactive
same,Potency,[6],inactive
same,Potency,[7],inactive
O=C(O)C1(c2ccc3c(c2)OC[C@H](Cc2ccc(-c4ccccc4)cc2)[C@H]3O)CCCC1,Potency,[2],inactive
same,Potency,[8],inactive
same,Potency,[9],inactive
same,Potency,[3],71 µM (active)
same,Potency,[4],inactive
same,Potency,[10],inactive
same,Potency,[11],inactive
same,Potency,[6],inactive
same,Potency,[7],inactive
O=C(NC(=O)c1c(F)cccc1F)Nc1cc(Cl)c(Oc2ncc(C(F)(F)F)cc2Cl)c(Cl)c1,Potency,[1],inactive
same,Potency,[2],inactive
same,Potency,[12],inactive
same,Potency,[3],inactive
same,Potency,[4],inactive
same,Potency,[10],inactive
same,Potency,[11],inactive
same,Potency,[6],inactive
COC1=CC(=O)O[C@@H](CCc2ccccc2)C1,Potency,[2],inactive
same,Potency,[8],inactive
same,Potency,[9],inactive
same,Potency,[12],inactive
same,Potency,[3],inactive
same,Potency,[4],inactive
same,Potency,[10],inactive
same,Potency,[11],56.7 µM (active)
same,Potency,[6],inactive
same,Potency,[13],inactive
same,Potency,[7],inactive
COc1nn(C(=O)NS(=O)(=O)c2ccccc2OC(F)(F)F)c(=O)n1C,Potency,[1],inactive
same,Potency,[2],inactive
same,Potency,[12],inactive
same,Potency,[3],inactive
same,Potency,[4],inactive
same,Potency,[5],inactive
same,Potency,[10],inactive
same,Potency,[11],inactive
same,Potency,[6],inactive
same,Potency,[13],inactive
same,Potency,[7],inactive
CCOC(=O)[C@]1(c2ccccc2)Oc2ccccc2[C@@H]1N,Potency,[2],inactive
same,Potency,[8],inactive
same,Potency,[9],inactive
same,Potency,[12],inactive
same,Potency,[3],inactive
same,Potency,[11],inactive
same,Potency,[6],inactive
O=C(NC(=O)c1c(F)cccc1F)Nc1ccc(OC(F)(F)C(F)OC(F)(F)F)c(Cl)c1 (stereo not given),Potency,[1],inactive
same,Potency,[2],inactive
same,Potency,[12],inactive
same,Potency,[3],inactive
same,Potency,[4],inactive
same,Potency,[5],inactive
same,Potency,[6],inactive
same,Potency,[13],inactive
same,Potency,[7],inactive
CC(O)(CS(=O)(=O)c1ccc(F)cc1)C(=O)Nc1ccc(C#N)c(C(F)(F)F)c1 (stereo not given),Potency,[2],inactive
same,Potency,[8],inactive
same,Potency,[9],inactive
same,outcome,[14],inactive
same,outcome,[15],inactive
same,Potency,[16],inactive
same,outcome,[17],inactive
same,Potency,[12],inactive
same,Potency,[3],inactive
same,Potency,[4],inactive
same,Potency,[5],inactive
same,Potency,[10],inactive
same,Potency,[11],inactive
same,Potency,[6],inactive
same,Potency,[7],inactive
C[C@@H]1CC[C@H]2[C@@H](C)C(=O)O[C@@H]3O[C@@]4(C)CC[C@@H]1[C@]32OO4,Potency,[1],inactive
same,Potency,[2],inactive
same,Potency,[12],inactive
same,Potency,[3],inactive
same,Potency,[4],inactive
same,Potency,[5],inactive
same,Potency,[10],inactive
same,Potency,[6],inactive
same,Potency,[13],1.88 µM (active)
same,Potency,[7],inactive
CS/C(C)=N/OC(=O)N(C)SN(C)C(=O)O/N=C(\C)SC,Potency,[1],49 µM (active)
same,Potency,[3],31.7 µM (active)
same,Potency,[11],inactive
same,Potency,[7],inactive
BrCCCCBr,Potency,[2],inactive
same,Potency,[8],inactive
same,Potency,[12],inactive
same,Potency,[3],inactive
same,Potency,[4],inactive
same,Potency,[5],inactive
same,Potency,[6],inactive
Cc1ccc(-c2c(Cl)nc(C#N)n2S(=O)(=O)N(C)C)cc1,Potency,[2],inactive
same,Potency,[8],inactive
same,Potency,[9],68.5 µM (active)
same,Potency,[12],54.4 µM (active)
same,Potency,[3],35.6 µM (active)
same,Potency,[11],inactive
same,Potency,[6],61.1 µM (active)
CO/C=C(/C(=O)OC)c1ccccc1COc1cccc(C(F)(F)F)n1,Potency,[1],inactive
same,Potency,[3],inactive
same,Potency,[10],inactive
same,Potency,[11],3.85 µM (active)
same,Potency,[6],inactive
same,Potency,[7],inactive
CN(C)c1ccc(N(C)C)cc1,Potency,[2],inactive
same,Potency,[8],inactive
same,Potency,[12],inactive
same,Potency,[3],63.5 µM (active)
same,Potency,[4],inactive
same,Potency,[10],inactive
same,Potency,[6],inactive
Clc1ccc(C2(Cn3cncn3)CC(Br)CO2)c(Cl)c1 (stereo not given),Potency,[1],inactive
same,Potency,[2],inactive
same,Potency,[3],inactive
same,Potency,[10],inactive
same,Potency,[11],60.8 µM (active)
same,Potency,[13],24.2 µM (active)
same,Potency,[7],inactive
CCc1ccc(C(=O)NN(C(=O)c2cc(C)cc(C)c2)C(C)(C)C)cc1,Potency,[2],inactive
same,Potency,[8],inactive
same,Potency,[9],inactive
same,Potency,[12],8.63 µM (active)
same,Potency,[3],inactive
same,Potency,[10],inactive
same,Potency,[6],inactive
same,Potency,[13],30.6 µM (active)
same,Potency,[7],inactive
CCCCC(CC)COP(=O)(Oc1ccccc1)Oc1ccccc1 (stereo not given),Potency,[2],inactive
same,Potency,[8],inactive
same,Potency,[9],inactive
same,Potency,[12],inactive
same,Potency,[3],inactive
same,Potency,[4],inactive
same,Potency,[5],inactive
same,Potency,[10],inactive
same,Potency,[11],27.3 µM (active)
same,Potency,[6],inactive
CC(=O)c1cc2c(cc1C)C(C)(C)C(C)CC2(C)C (stereo not given),Potency,[1],43.6 µM (active)
same,Potency,[3],inactive
same,Potency,[4],inactive
same,Potency,[5],inactive
same,Potency,[10],inactive
CCOS(C)(=O)=O,Potency,[2],inactive
same,Potency,[8],inactive
same,Potency,[9],inactive
same,Potency,[12],inactive
same,Potency,[3],inactive
same,Potency,[4],inactive
same,Potency,[5],inactive
same,Potency,[6],inactive
II,Potency,[1],6.92 µM (active)
same,Potency,[8],68.6 µM (active)
same,Potency,[3],28.3 µM (active)
same,Potency,[4],inactive
same,Potency,[10],inactive
same,Potency,[6],inactive
O=C1c2ccccc2C(=O)C1C(=O)C(c1ccccc1)c1ccccc1,Potency,[2],inactive
same,Potency,[8],inactive
same,Potency,[9],inactive
same,Potency,[12],inactive
same,Potency,[3],inactive
same,Potency,[4],inactive
same,Potency,[5],inactive
same,Potency,[10],inactive
same,Potency,[11],inactive
same,Potency,[6],inactive
same,Potency,[7],inactive
CCOP(=S)(OCC)Oc1cc(Cl)c(Br)cc1Cl,Potency,[2],inactive
same,Potency,[8],inactive
same,Potency,[9],inactive
same,Potency,[12],inactive
same,Potency,[3],inactive
same,Potency,[4],inactive
same,Potency,[10],inactive
same,Potency,[11],21.7 µM (active)
same,Potency,[6],inactive
CC1(C)CCC(Cc2ccc(Cl)cc2)C1(O)Cn1cncn1 (stereo not given),Potency,[2],inactive
same,Potency,[3],inactive
same,Potency,[4],inactive
same,Potency,[5],inactive
same,Potency,[10],inactive
same,Potency,[13],38.6 µM (active)
same,Potency,[7],inactive
